Experimental data taken from the supplement of paper PMC11417369.
± gives the standard deviation of the averaged measurements. The full ranking holds about 25,000 sequences; the median of “ln(normalized median fluorescence intensity)” is about 8.9, and the highest 2% start at about 10. This is one part of a sample in which the highest values are shown more often than they occur.

Test system: PfAP2-LT AP2 domain (GST-tagged)
Experiment: gcPBM binding intensity (ln(normalized median fluorescence intensity)); higher = stronger DNA binding
Summary of the method: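 The binding buffer was 1× PBS containing 1% milk, 0.2 mg/ml BSA, 0.5% salmon testes DNA and 0.03% Triton X-100. In it, GST-tagged P. falciparum DNA-binding domains expressed in E. coli were applied for 1 h to an Agilent 4 × 180k array of primer-extended double-stranded 36-bp intergenic genomic probes plus negative controls. Binding intensity, read with Alexa488 anti-GST antibody and a 488 nm scan, is the highest Masliner-normalised natural-log median intensity across replicate spots of either probe orientation.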

Sequence | gcPBM binding intensity (ln)
TACCATATTTCTTCAAGTACGCATTATGTTAAAAAG [XGTACX_site345] | 8.51 ± 0.38
CACAAAAGTAAGCACGCACACACAACCTGAAATAAA [CACACA_site166] | 9.59 ± 0.44
CCAACATGCAGACGCACACACAAAAAAAGCATGCAT [CACACA_site74] | 9.54 ± 0.4
TAAAATGAATAAAATTGTACTTAATAATATTTTAAA [XGTACX_site5532] | 8.23 ± 0.57
TCATAGTCTTAATGACTACACACCTAACTATGCATG [CACACA_site1839] | 9 ± 0.47
CATATATATAAATACACACACACACCCCTTATAATT [CACACA_site4064] | 10.2 ± 0.15
AAAAAAATATATATATATATATATATATATATATAT [TGCATGCA_negctrl_site7] | 9.605 ± 0.064
TGTGTATAAATATACACACACATATAAATATTTTAA [CACACA_site7005] | 9.09 ± 0.35
TTTGTTTTTAATTTCGCACACACCTTGTGGAAAAAA [CACACA_site577] | 8.98 ± 0.3
AGCACCCACCAACACACACACACACCCACCCACCGA [CACACA_site368] | 10.22 ± 0.028
GTATAATAGAAACACACACACACACCCAAAAAAAAA [CACACA_site2010] | 10.3 ± 0.39
AATAGAATAATCCTTACACACACACCCACACGAATA [CACACA_site8053] | 9.87 ± 0.16
TATAACACACAATGATGTACATTACATTATTTTTTA [XGTACX_site2076] | 8.79 ± 0.45
CTTATGTTTTTTAAGTGTACATATTATACGTATTAT [XGTACX_site1176] | 9.02 ± 0.42
AAAAAAAAAAAAAACACACACACAAAATAAACAAAC [CACACA_site2720] | 9.66 ± 0.44
ATATATATTTAAAGATGTACATAATGAAATGGTTAT [XGTACX_site4706] | 9.01 ± 0.47
TATAAGCAAAAACACACACACATATATATATATATA [CACACA_site3804] | 10.2 ± 0.23
AAGCATACATCAAGCACACACACACCCACAGAGACA [CACACA_site4362] | 9.91 ± 0.22
AAATATATATATATATATATATATGTGTGTGTATAT [GTGCAC_negctrl_site1] | 9.79 ± 0.45
CGCGCACCCAGACACACACACACACCGATATATATA [CACACA_site8687] | 10.1 ± 0.48
AAAAAAAACGCACATACACACACACCCATATATATA [CACACA_site9118] | 10.13 ± 0.028
TATAAAATAAATAACAAAAAAAATAAAATAAAAATA [TGCATGCA_negctrl_site297] | 8.6 ± 0.7
AATAATTGTTAAAGCTGTACAATACTTATATAAGAA [XGTACX_site5729] | 8.77 ± 0.45
ATTTAATAAAAAAAAAAAATATTGTAGAATATGATG [GTGCAC_negctrl_site195] | 8.27 ± 0.52

Sequence | gcPBM binding intensity (ln)
TTAACAAATAAACACACACACACACCCAAAAAAAAA [CACACA_site8068] | 10.3 ± 0.2
AAAAAAAAAAAACACACACACACATACCCATACATA [CACACA_site5575] | 9.98 ± 0.22
GTATATTTAAATAAAAGTACGTAAAGATATATTTAA [XGTACX_site8087] | 8.86 ± 0.57
TTCAAAGGGAAATTAACACACACATATATATATATA [CACACA_site8777] | 9.71 ± 0.2
CTAAAATACAGACACACACACACATATATATATATA [CACACA_site4150] | 10.07 ± 0.021
TATATATATTATAATACATGCGGTGATGAAAGTTAT [TGCATGCA_site924] | 9.07 ± 0.58
TATACATACAGACCCACACACAAAAAAAAAAAAAAA [CACACA_site6536] | 9.35 ± 0.5
ACATACATACCCCCACGTACGTACCGAAACACCACC [XGTACX_site1982] | 9.74 ± 0.028
GCTAAAAGTATATGCACACACATATAGATGCACATA [CACACA_site6868] | 9.34 ± 0.33
TAAAATATAAAACACACACACATATATATATATATT [CACACA_site224] | 9.72 ± 0.11
TATACATACACATACACACATACACCCATACACATA [CACACA_site1746] | 9.69 ± 0.33
ACATTCTATATATACACACATACATAATAAAGAAAG [CACACA_site2771] | 9.05 ± 0.4
TGCACAAAATTATGCACACACCTAAAATTAATTTTT [CACACA_site5596] | 9.06 ± 0.34
AATGAAATAAATAAGGGTACACATAAATATATATAT [XGTACX_site7006] | 9.04 ± 0.43
AAAAAAAAAAAAAACACACACACACGCAAATACATA [CACACA_site6474] | 10.3 ± 0.27
TATTAATCCTTTTGCTTGGAAACATTCAAAAGGAAG [CACACA_negctrl_site1129] | 8.18 ± 0.41
TATATATATATATACACACACACACCGATATATATA [CACACA_site8813] | 10 ± 0.11
GAATTAAAATAATACGTACACACATGTATAATACAT [CACACA_site1004] | 9.21 ± 0.29
GTAAAAAAAGAGCACACACACAAAAACACCCACAAA [CACACA_site1292] | 10.3 ± 0.23
AAAACACCCAAACACACACACACATATATATATATA [CACACA_site9119] | 10.2 ± 0.35
TCCTTTTCTTAATTTAAAAAATATAAAAAAAACGAA [CACACA_negctrl_site1821] | 7.94 ± 0.34
TTTTTATTTATTAATACACACACACCCACCCACAAA [CACACA_site7965] | 9.805 ± 0.064
ATATGGAATAATACGCGTACACACATATATATATTA [XGTACX_site307] | 9.34 ± 0.3
ATTCAAAAGATGTATACACACATGTGGATAATATAA [CACACA_site2443] | 9.21 ± 0.48
